# Experimental data taken from PubChem BioAssay (NCATS).
# Values joined by “and” are separate entries in the source; they are usually repeats but may differ in a detail not shown here. Equal entries are not always repeated. Records with an inconclusive call do not appear. Active and inactive are the calls of the source. Unless noted, the call rests on the fitted dose curve; in most records, active means well fitted inhibition curve with a large enough effect; inconclusive means small, poorly fitted or top-dose-only effect; inactive means flat fitted curve, though single readings scatter.
# Molecular target: Dual specificity protein kinase CLK4 (Homo sapiens) (UniProt Q9HAZ1)
# Sequence (Q9HAZ1 whole entry, looked up): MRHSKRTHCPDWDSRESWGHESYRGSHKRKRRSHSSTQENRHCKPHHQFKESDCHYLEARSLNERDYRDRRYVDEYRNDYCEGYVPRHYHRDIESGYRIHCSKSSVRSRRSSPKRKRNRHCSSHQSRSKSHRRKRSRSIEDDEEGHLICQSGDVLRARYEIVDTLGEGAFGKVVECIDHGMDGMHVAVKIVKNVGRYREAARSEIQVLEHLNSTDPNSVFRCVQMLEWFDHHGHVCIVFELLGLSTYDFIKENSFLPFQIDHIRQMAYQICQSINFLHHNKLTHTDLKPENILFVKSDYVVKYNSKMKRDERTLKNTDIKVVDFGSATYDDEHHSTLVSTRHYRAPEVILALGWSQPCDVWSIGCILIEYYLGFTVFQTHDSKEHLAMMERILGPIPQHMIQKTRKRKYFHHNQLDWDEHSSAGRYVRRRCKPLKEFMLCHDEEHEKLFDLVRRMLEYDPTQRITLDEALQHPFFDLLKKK
# Test: qHTS Assay for Inhibitors of CDC-like Kinase 4 (ADP-FP Assay) (AID 1795); further: nearly all actives have a fitted effect of over 60% in size; further: potency means the concentration at half of the fitted maximal effect;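 on activity change, negative = inhibition: recombinant human CLK4 phosphorylating RS repeat peptide at 1 µM ATP; on the % scale 0 is the no-effect control and ±100 the full control effect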
# Settings: Transcreener ADP fluorescence polarization; series mostly up to 50 µM; activity change, negative = inhibition: at the top concentration
# In short: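 Kinase activity was followed as ADP output, converted from fluorescence polarization with a calibration curve. Reactions ran one hour at low ATP (1 uM) with RS peptide substrate.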
SMILES,Potency,"activity change, negative = inhibition"
Clc1ccccc1-c1nc(-n2ccnc2)c2ccccc2n1,1 µM (active),–
COc1ccccc1CNc1ncncc1-c1ccccc1C(F)(F)F,–,5.5% (inactive)
c1ccc(Nc2nc(-c3cccnc3)nc3ccccc23)cc1,2 µM (active),–
c1ccc(CNc2nc(-c3cccnc3)nc3ccccc23)cc1,5.01 µM (active),–
CN(C)c1ncc2nc(CCc3ccccc3)c(=O)n(CCc3ccccc3)c2n1,–,6.58% (inactive)
COc1ccc(-n2c(=O)c(-c3cccs3)nc3cnc(N4CCN(C)CC4)nc32)cc1,–,4.86% (inactive)
CCNc1ncc2ncc(=O)n(Cc3cccc(OC)c3)c2n1,11.2 µM (active),–
CCNc1ncc2nc(CCc3ccccc3)c(=O)n(Cc3cccc(OC)c3)c2n1,–,11.1% (inactive)
Cn1c(=O)c(-c2ccccc2)nc2cnc(N3CCOCC3)nc21,–,4.06% (inactive)
Cn1c(=O)c(-c2ccc(Cl)cc2)nc2cncnc21,–,-4.59% (inactive)
COc1cccc(Cn2c(=O)c(CCc3ccccc3)nc3cnc(N(C)C)nc32)c1,–,5.66% (inactive)
c1ccc2c(NCCN3CCOCC3)nc(-c3ccoc3)nc2c1,–,-9.33% (inactive)
Cc1nc2cnc(N3CCN(C)CC3)nc2n(CCc2ccccc2)c1=O,–,5.51% (inactive)
CN(C)c1ncc2nc(CCc3ccccc3)c(=O)n(CCC#N)c2n1,–,11.7% (inactive)

# Molecular target: Ubiquitin carboxyl-terminal hydrolase 1 (Homo sapiens) (UniProt O94782)
# Sequence (O94782 whole entry, looked up): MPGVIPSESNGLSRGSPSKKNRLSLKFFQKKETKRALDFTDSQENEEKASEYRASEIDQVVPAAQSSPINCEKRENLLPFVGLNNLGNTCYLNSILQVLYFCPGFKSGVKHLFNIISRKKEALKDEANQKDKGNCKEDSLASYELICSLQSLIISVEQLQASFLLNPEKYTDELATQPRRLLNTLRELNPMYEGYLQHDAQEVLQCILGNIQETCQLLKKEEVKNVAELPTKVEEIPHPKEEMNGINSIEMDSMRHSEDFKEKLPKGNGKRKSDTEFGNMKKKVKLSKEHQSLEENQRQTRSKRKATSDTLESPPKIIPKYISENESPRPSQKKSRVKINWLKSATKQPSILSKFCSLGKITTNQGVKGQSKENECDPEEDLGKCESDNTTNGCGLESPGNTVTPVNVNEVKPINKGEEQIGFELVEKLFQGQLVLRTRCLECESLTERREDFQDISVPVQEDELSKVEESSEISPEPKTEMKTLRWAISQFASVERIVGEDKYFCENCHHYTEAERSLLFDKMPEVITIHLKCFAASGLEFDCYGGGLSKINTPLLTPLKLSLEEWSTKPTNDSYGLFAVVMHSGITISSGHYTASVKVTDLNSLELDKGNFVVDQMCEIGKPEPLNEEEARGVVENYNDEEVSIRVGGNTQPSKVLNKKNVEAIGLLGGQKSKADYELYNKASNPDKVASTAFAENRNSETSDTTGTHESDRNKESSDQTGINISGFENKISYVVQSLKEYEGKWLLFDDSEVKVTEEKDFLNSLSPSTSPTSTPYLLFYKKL
# Test: Inhibitors of USP1/UAF1: Pilot qHTS (AID 504865); further: nearly all actives have a fitted effect of over 35% in size; further: potency means the concentration at half of the fitted maximal effect;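 on activity change, negative = inhibition: rhodamine fluorescence freed from ubiquitin-rhodamine substrate followed over time; top concentration of the series differs between compounds; on the % scale 0 is the no-effect control and ±100 the full control effect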
# Settings: purified USP1/UAF1, Ub-rhodamine cleavage fluorescence; series mostly up to 54.9 µM; activity change, negative = inhibition: at the top concentration
# In short: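 Enzyme-free wells gave the negative control, while test wells held 1nM USP1/UAF1 preincubated with compound for 15 min at room temperature. Ub-Rho at 150nM final started the reaction, and fluorescence at 480/540 nm was recorded kinetically.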
SMILES,Potency,"activity change, negative = inhibition"
O=C(O)c1cc(O)c2c(c1)[C@H]([C@H]1c3cc(C(=O)O)cc(O)c3C(=O)c3c(O[C@@H]4OC(CO)C(O)C(O)C4O)cccc31)c1cccc(O[C@@H]3OC(CO)C(O)C(O)C3O)c1C2=O (stereo not given in full),10 µM (active),–
O=C1CC(c2ccccc2)Oc2ccccc21 (stereo not given),–,-9.53% [at 114 µM] (inactive)
Clc1ccccc1-c1nc(-n2ccnc2)c2ccccc2n1,–,-21.4% (inactive)
CC(C)CN(C[C@@H](OP(=O)(O)O)[C@H](Cc1ccccc1)NC(=O)O[C@@H]1CCOC1)S(=O)(=O)c1ccc(N)cc1,–,0.678% [at 114 µM] (inactive)
COc1ccccc1CNc1ncncc1-c1ccccc1C(F)(F)F,–,-14.4% (inactive)
c1ccc(Nc2nc(-c3cccnc3)nc3ccccc23)cc1,–,-14.9% (inactive)
CN(C)c1ncc2nc(CCc3ccccc3)c(=O)n(CCc3ccccc3)c2n1,–,-18.5% (inactive)
COc1ccc(-n2c(=O)c(-c3cccs3)nc3cnc(N4CCN(C)CC4)nc32)cc1,–,-12% (inactive)
CCC(C)n1ncn(-c2ccc(N3CCN(c4ccc(OCC5COC(Cn6cncn6)(c6ccc(Cl)cc6Cl)O5)cc4)CC3)cc2)c1=O (stereo not given),–,-4.9% [at 114 µM] (inactive)
CCNc1ncc2ncc(=O)n(Cc3cccc(OC)c3)c2n1,–,-9.61% (inactive)
CCNc1ncc2nc(CCc3ccccc3)c(=O)n(Cc3cccc(OC)c3)c2n1,–,-10.1% (inactive)
Cn1c(=O)c(-c2ccccc2)nc2cnc(N3CCOCC3)nc21,–,-7.19% (inactive)
CC(C)CN(C[C@@H](O)[C@H](Cc1ccccc1)NC(=O)O[C@H]1CCOC1)S(=O)(=O)c1ccc(N)cc1,–,-6.72% [at 114 µM] (inactive)
Cn1c(=O)c(-c2ccc(Cl)cc2)nc2cncnc21,–,-9.44% (inactive)
c1ccc2c(NCCN3CCOCC3)nc(-c3ccoc3)nc2c1,–,-13.3% (inactive)
Cc1nc2cnc(N3CCN(C)CC3)nc2n(CCc2ccccc2)c1=O,–,-9.74% (inactive)
CN(C)c1ncc2nc(CCc3ccccc3)c(=O)n(CCC#N)c2n1,–,-13.1% (inactive)

# Molecular target: Glucocorticoid receptor (Homo sapiens) (UniProt P04150)
# Sequence (P04150 whole entry, looked up): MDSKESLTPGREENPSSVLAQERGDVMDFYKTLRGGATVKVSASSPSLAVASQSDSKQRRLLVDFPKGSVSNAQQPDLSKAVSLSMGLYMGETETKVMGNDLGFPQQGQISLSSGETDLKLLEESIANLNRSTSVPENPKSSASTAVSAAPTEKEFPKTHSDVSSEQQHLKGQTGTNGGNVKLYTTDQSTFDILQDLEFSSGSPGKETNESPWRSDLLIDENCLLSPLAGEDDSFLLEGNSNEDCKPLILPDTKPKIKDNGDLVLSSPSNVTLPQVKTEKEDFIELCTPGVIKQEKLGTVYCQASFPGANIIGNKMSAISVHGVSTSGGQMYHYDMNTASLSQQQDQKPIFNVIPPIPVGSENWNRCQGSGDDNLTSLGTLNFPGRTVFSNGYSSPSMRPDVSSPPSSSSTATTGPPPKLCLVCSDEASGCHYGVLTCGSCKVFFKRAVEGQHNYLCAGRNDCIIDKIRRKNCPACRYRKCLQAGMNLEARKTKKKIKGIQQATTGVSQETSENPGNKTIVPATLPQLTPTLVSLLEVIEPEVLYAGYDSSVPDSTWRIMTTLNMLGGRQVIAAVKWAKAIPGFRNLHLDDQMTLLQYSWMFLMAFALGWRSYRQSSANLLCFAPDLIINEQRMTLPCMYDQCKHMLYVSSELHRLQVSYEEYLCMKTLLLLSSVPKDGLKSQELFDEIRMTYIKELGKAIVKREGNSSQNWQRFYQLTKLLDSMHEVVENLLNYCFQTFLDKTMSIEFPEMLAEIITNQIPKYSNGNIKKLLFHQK
# Test: qHTS assay for small molecule agonists of glucocorticoid receptor signaling (AID 588532; active means well fitted curve in the direction sought with a large enough effect in the signal ratio, with a control signal flat; the % refers to the signal ratio;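 further: 100% = dexamethasone at 0.1 µM and 0% = DMSO only wells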)
# Settings: HeLa MMTV-bla, beta-lactamase ratio, agonist, 18 h; stronger effect = higher value; percent of dexamethasone control, DMSO zero
# In short: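 Titration series, up to 92 uM, applied to GRE-bla HeLa cells for 18 h at 37 C. Detection by CCF4 FRET substrate after 2 h at RT.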
row,SMILES,activation
1,CC12CCC(CC1=O)C2(C)C (stereo not given),-1.08% (inactive) and -9.03% (inactive)
2,O=C(/C=C/c1ccc(O)c(O)c1)O[C@@H](C(=O)O)[C@@H](OC(=O)/C=C/c1ccc(O)c(O)c1)C(=O)O,1.43% (inactive)
3,O=C(Nc1ccccc1)c1ccccc1O,2.18% (inactive)

# Test system: not listed separately
# Test: qHTS assay for small molecule antagonists of peroxisome proliferator-activated receptor delta signaling (AID 588535; active means well fitted inhibition curve with a large enough effect in the signal ratio, with a control signal flat, not every such curve was filed as active; the % refers to the signal ratio;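 on max response: cells co-treated with a PPAR-delta agonist as stimulator during compound exposure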)
# Settings: HEK293T PPARd-UAS-bla, beta-lactamase FRET ratio, 18 h; 460 nm channel
# In short: (§1)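 GeneBLAzer PPAR-delta-UAS-bla HEK293T cells in medium with 2% charcoal/dextran FBS were preincubated 5 hrs at 37 C, then given compounds, incubated 18 hrs at 37 C, and read by CCF4 beta-lactamase fluorescence; IC50 from Hill fits.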
row,SMILES,max response
1,CC12CCC(CC1=O)C2(C)C (stereo not given),-33.5% and 11.1%
2,O=C(/C=C/c1ccc(O)c(O)c1)O[C@@H](C(=O)O)[C@@H](OC(=O)/C=C/c1ccc(O)c(O)c1)C(=O)O,24.1%
3,CCCCCCCCOC(=O)c1cc(O)c(O)c(O)c1,-19.5%
4,O=C(O)CCCCCCCCC(=O)O,1.66%
5,O=C(Nc1ccccc1)c1ccccc1O,-6.49%
6,C[Si](C)(C)O[Si](C)(C)O[Si](C)(C)C,25.8%

# Molecular target: Peroxisome proliferator-activated receptor delta (Homo sapiens) (UniProt Q03181)
# Sequence (Q03181 whole entry, looked up): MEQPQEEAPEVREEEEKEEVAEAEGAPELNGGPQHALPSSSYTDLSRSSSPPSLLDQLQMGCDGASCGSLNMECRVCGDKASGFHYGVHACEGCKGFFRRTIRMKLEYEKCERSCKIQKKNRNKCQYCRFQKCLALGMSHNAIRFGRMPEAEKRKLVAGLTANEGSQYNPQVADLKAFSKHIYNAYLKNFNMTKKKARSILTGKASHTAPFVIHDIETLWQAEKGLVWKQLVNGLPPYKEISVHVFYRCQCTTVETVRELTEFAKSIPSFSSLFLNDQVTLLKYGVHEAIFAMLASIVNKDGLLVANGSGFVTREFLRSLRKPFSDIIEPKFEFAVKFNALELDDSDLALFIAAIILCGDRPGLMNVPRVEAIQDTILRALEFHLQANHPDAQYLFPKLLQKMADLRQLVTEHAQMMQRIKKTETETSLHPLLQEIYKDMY
# Test: as above
# Settings: HEK293T PPARd-UAS-bla, beta-lactamase FRET ratio, 18 h; series mostly up to 76.7 µM; activity change, negative = inhibition: at the top concentration
# In short: as §1
SMILES,Potency,"activity change, negative = inhibition"
CC12CCC(CC1=O)C2(C)C (stereo not given),inactive,–
O=C(/C=C/c1ccc(O)c(O)c1)O[C@@H](C(=O)O)[C@@H](OC(=O)/C=C/c1ccc(O)c(O)c1)C(=O)O,–,-11.9% (inactive)
CCCCCCCCOC(=O)c1cc(O)c(O)c(O)c1,–,-14.3% (inactive)
O=C(O)CCCCCCCCC(=O)O,–,0.734% (inactive)
O=C(Nc1ccccc1)c1ccccc1O,–,9.23% (inactive)
C[Si](C)(C)O[Si](C)(C)O[Si](C)(C)C,–,-4.82% (inactive)

# Molecular target: Peroxisome proliferator-activated receptor gamma (Homo sapiens) (UniProt P37231)
# Sequence (P37231 whole entry, looked up): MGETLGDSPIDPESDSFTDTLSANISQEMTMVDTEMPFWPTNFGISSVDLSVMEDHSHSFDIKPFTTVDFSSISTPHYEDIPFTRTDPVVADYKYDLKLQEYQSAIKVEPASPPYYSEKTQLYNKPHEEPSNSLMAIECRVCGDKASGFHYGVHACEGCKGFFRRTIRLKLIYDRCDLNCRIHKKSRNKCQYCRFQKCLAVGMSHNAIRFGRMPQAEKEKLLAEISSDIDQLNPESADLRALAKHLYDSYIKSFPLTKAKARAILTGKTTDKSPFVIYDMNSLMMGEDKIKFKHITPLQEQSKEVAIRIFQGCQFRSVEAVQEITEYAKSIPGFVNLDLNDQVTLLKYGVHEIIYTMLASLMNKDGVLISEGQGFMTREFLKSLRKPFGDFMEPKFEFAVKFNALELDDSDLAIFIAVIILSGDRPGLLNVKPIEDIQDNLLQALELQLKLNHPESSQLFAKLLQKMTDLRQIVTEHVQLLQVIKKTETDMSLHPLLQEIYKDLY
# Test: qHTS assay for small molecule agonists of peroxisome proliferator-activated receptor gamma signaling (AID 588536; active means well fitted curve in the direction sought with a large enough effect in the signal ratio, with a control signal flat, not every such curve was filed as active; the % refers to the signal ratio;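 further: 0% = DMSO basal wells and 100% = rosiglitazone at 2 µM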)
# Settings: HEK293 PPARg-UAS-bla, beta-lactamase ratio, 16 h, percent of rosiglitazone response, DMSO as zero; series mostly up to 76.7 µM; activation: at the top concentration
# In short: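 HEK293 UAS-bla reporter line, 1% charcoal/dextran FBS; titration, 16 h, 37 C; CCF4 loading 2 h RT; fluorescence 460/530 nm. Normalized to rosiglitazone 2 uM = 100%, DMSO = 0%.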
row,SMILES,activation
1,O=C(/C=C/c1ccc(O)c(O)c1)O[C@@H](C(=O)O)[C@@H](OC(=O)/C=C/c1ccc(O)c(O)c1)C(=O)O,-1.72% (inactive)
2,CCCCCCCCOC(=O)c1cc(O)c(O)c(O)c1,-12.3% (inactive)
3,O=C(O)CCCCCCCCC(=O)O,-2.95% (inactive)
4,O=C(Nc1ccccc1)c1ccccc1O,-13.6% (inactive)
5,C[Si](C)(C)O[Si](C)(C)O[Si](C)(C)C,1.57% (inactive)

# Molecular target: Peroxisome proliferator-activated receptor gamma (Homo sapiens) (UniProt P37231)
# Test: qHTS assay for small molecule antagonists of peroxisome proliferator-activated receptor gamma signaling (AID 588537; active means well fitted inhibition curve with a large enough effect in the signal ratio, with a control signal flat, not every such curve was filed as active; the % refers to the signal ratio;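 further: reporter cells co-stimulated with 50 nM rosiglitazone agonist during compound treatment; % of control where 0% means no effect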)
# Settings: HEK293 PPARg-UAS-bla, beta-lactamase ratio, antagonist mode; series mostly up to 76.8 µM; activity, negative = inhibition: at the top concentration
# In short: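 PPAR-gamma-UAS-bla HEK293 cells (3000/well, 1% charcoal/dextran-stripped FBS) were preincubated 6-6.5 h at 37 C, given titrated compounds, then stimulated with 50 nM rosiglitazone for 16 h. Beta-lactamase activity was read with CCF4 dye; IC50 came from Hill fits.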
row,SMILES,"activity, negative = inhibition"
1,CCCCCCCCOC(=O)c1cc(O)c(O)c(O)c1,5.29% (inactive)
2,O=C(O)CCCCCCCCC(=O)O,8.14% (inactive)
3,O=C(Nc1ccccc1)c1ccccc1O,-13.4% (inactive)
4,C[Si](C)(C)O[Si](C)(C)O[Si](C)(C)C,2.25% (inactive)
